Results as given in PubChem BioAssay (Tox21).
Inconclusive results are not listed. Activity calls are given as the source filed them. Unless noted, calls follow the shape of the full dose curve.

Key:
[1] = Nuclear factor erythroid 2-related factor 2/antioxidant responsive element (Nrf2/ARE) small molecule agonists: qHTS cell viability counter screen in human keratinocytes (AID 1919968; active = well fitted curve in the direction sought with a large enough effect in the repeat runs; an effect the other way counts as inactive or inconclusive; also: nearly all actives have a fitted effect of over 55% in size)
Procedure, shortened: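 KeratinoSens HaCaT cells, 1,500/well, preincubated 5 h, then exposed to compounds in DMSO for 23 h at 37 C/5% CO2. Viability read as CellTiter-Fluor fluorescence after 1 h, in the same wells as the ARE-luciferase read.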

[2] = Nuclear factor erythroid 2-related factor 2/antioxidant responsive element (Nrf2/ARE) small molecule agonists: luciferase reporter gene qHTS assay in human keratinocytes (AID 1919969); also: nearly all actives have a fitted effect of over 35% in size
[3] = target: Gonadotropin-releasing hormone receptor (Homo sapiens) (UniProt P30968); test: Human gonadotropin-releasing hormone receptor (GnRHR) small molecule agonists, calcium flux assay in GnRHR-HEK293 cells (AID 1920063); also: nearly all actives have a fitted effect of over 35% in size
Sequence of Gonadotropin-releasing hormone receptor (Homo sapiens) (P30968 whole entry, looked up): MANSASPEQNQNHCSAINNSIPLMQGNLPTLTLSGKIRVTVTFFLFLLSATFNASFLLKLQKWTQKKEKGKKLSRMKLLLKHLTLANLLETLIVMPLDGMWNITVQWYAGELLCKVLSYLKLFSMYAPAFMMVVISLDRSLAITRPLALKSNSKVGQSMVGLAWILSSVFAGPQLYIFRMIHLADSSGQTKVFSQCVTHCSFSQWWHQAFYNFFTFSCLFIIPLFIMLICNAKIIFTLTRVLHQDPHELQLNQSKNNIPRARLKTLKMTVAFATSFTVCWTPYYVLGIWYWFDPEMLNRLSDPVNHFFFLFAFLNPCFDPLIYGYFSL
Procedure, shortened: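 HEK293 cells stably expressing human GnRHR were dye-loaded for 1 h at 37 C. Compound was added in agonist mode and fluorescence (Ex/Em 480/540) recorded kinetically for 3 min. Fifteen concentrations, triplicates.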

[4] = target: KiSS-1 receptor (Homo sapiens) (UniProt Q969F8); test: Human kisspeptin (KISS1R) small molecule agonists, calcium flux assay in KISS1R-HEK293 cells (AID 1920064; active = well fitted curve in the direction sought with a large enough effect in the repeat runs; an effect the other way counts as inactive or inconclusive)
Sequence of KiSS-1 receptor (Homo sapiens) (Q969F8 whole entry, looked up): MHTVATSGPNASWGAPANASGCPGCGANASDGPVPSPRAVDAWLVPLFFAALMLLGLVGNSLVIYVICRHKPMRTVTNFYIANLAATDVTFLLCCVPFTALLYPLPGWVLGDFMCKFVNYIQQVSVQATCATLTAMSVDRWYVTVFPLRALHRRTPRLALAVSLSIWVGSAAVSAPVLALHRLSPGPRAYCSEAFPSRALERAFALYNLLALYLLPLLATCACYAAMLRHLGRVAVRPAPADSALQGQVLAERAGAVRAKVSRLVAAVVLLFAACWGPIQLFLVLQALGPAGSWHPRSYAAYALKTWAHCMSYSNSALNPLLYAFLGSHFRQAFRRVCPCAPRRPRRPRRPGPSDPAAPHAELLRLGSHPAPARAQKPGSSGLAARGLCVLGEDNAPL
Procedure, shortened: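 HEK293 cells stably expressing human KISS1R were loaded with calcium dye for 1 h at 37 C, then given compound; fluorescence (Ex/Em 480/540) was read kinetically for 3 min. Fifteen concentrations, triplicate.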

[5] = G protein-coupled receptor (GPCR) small molecule agonists, calcium flux assay: HEK293 wild type cell line counter screen (AID 1920065)
Procedure, shortened: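 Wild-type HEK293 cells plated 18 h, loaded with calcium dye 1 h at 37 C, then compounds added in agonist mode (ATP as positive control). Kinetic fluorescence Ex/Em 480/540 recorded 3 min at 1 sec intervals; 15 concentrations, triplicate.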

[6] = p53 small molecule agonists, cell-based qHTS assay with human liver microsomes (AID 1963577)
Procedure, shortened: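 Compounds act here after metabolic activation: human liver microsomes and NADPH, both at 0.5 mg/mL final, were co-added to p53RE-bla cells. Incubation ran 16 h at 37 C, followed by LiveBLAzer detection.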

[7] = p53 small molecule agonists, cell-based qHTS assay with rat liver microsomes (AID 1963578)
Procedure, shortened: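 Read-out is beta-lactamase reporter fluorescence (LiveBLAzer, 2 h, room temperature, dark) in p53RE-bla cells treated 16 h at 37 C with compound, rat liver microsomes and NADPH, both 0.5 mg/mL final.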

[8] = p53 small molecule agonists, cell-based qHTS assay with human liver microsomes: qHTS cell viability counter screen (AID 1963579); also: nearly all actives have a fitted effect of over 45% in size
Procedure, shortened: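 Cells carrying the p53 response-element beta-lactamase reporter are treated for 16 h at 37 C with test compounds in the presence of human liver microsomes and NADPH (both 0.5 mg/mL final); ATP-based CellTiter-Glo luminescence then reports viability.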

[9] = p53 small molecule agonists, cell-based qHTS assay with rat liver microsomes: qHTS cell viability counter screen (AID 1963580); also: nearly all actives have a fitted effect of over 45% in size
Procedure, shortened: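 Intracellular ATP, by CellTiter-Glo luminescence, defines viability. HCT-116 p53RE-bla cells, 4,000 per well, were compound-treated in the presence of rat liver microsomes and NADPH for 16 h at 37 C.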

[10] = p53 small molecule agonists, cell-based qHTS assay: qHTS cell viability counter screen (AID 1963581); also: nearly all actives have a fitted effect of over 45% in size
Procedure, shortened: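 p53RE-bla HCT-116 cells, compounds added 5 h after plating and incubated 16 h at 37 C. Cytotoxicity measured in the same wells as intracellular ATP by CellTiter-Glo luminescence after 30 min at room temperature.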

[11] = p53 small molecule agonists, cell-based qHTS assay (AID 1963582; active = well fitted activation curve with a large enough effect in the signal ratio in the repeat runs, not every such curve was filed as active; the % refers to the signal ratio)
Procedure, shortened: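 p53RE-bla reporter cells, compounds added in DMSO after 5 h plating, incubated 16 h at 37 C. Beta-lactamase read via 2 h room-temperature LiveBLAzer B/G FRET substrate, fluorescence intensity.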

[12] = target: 5-hydroxytryptamine receptor 2A (Homo sapiens) (UniProt P28223); test: 5-hydroxytryptamine receptor 2A (HTR2A) small molecule antagonists, cell-based qHTS assay (AID 1963586); also: nearly all actives have a fitted effect of over 45% in size
Sequence of 5-hydroxytryptamine receptor 2A (Homo sapiens) (P28223 whole entry, looked up): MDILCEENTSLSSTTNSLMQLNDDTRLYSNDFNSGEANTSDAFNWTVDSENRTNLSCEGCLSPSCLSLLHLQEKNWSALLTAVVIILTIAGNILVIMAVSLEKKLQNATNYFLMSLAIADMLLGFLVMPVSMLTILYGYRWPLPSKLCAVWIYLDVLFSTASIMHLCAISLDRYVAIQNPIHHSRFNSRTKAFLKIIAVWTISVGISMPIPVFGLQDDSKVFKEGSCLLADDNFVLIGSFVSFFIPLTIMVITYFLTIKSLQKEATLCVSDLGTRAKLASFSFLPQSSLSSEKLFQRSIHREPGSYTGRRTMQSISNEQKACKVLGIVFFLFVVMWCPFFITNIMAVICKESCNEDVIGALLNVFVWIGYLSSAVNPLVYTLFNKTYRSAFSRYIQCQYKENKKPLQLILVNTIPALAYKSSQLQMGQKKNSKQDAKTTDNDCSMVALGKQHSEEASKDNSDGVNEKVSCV
Procedure, shortened: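 Antagonist-mode intracellular calcium assay: DOI (4 nM) added after 5 min compound pre-incubation at room temperature to dye-loaded HTR2A-CHO cells. Fluorescence followed for 3 min, sampled every second.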

[13] = target: 5-hydroxytryptamine receptor 2A (Homo sapiens) (UniProt P28223); test: 5-hydroxytryptamine receptor 2A (HTR2A) small molecule agonists, cell-based qHTS assay (AID 1963587); also: nearly all actives have a fitted effect of over 30% in size; also: potency is read from the fitted curve at half-maximal effect
Procedure, shortened: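 Kinetic calcium-flux fluorescence (2 min, 1 sec intervals) after compound addition in agonist mode. HTR2A-CHO cells were cultured 18 h, then dye-loaded 1 h at 37 C.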

[14] = target: Muscarinic acetylcholine receptor M1 (Homo sapiens) (UniProt P11229); test: Cholinergic receptor muscarinic 1 (CHRM1) small molecule antagonists, cell-based qHTS assay (AID 1963588); also: nearly all actives have a fitted effect of over 40% in size
Sequence of Muscarinic acetylcholine receptor M1 (Homo sapiens) (P11229 whole entry, looked up): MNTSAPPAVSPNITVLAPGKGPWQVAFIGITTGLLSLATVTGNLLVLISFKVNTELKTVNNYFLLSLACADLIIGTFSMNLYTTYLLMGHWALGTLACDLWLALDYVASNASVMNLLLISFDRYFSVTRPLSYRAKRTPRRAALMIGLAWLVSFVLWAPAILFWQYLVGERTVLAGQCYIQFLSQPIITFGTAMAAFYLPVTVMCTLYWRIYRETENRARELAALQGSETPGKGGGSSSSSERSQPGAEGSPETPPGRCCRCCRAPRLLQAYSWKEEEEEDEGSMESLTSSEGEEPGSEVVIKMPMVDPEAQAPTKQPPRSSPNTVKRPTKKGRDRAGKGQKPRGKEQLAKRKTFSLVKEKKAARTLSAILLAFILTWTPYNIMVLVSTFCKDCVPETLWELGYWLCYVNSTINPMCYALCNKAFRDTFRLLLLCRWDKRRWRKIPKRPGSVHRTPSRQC
Procedure, shortened: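 CHRM1-CHO calcium-flux assay, antagonist mode. Cells were seeded 18 h, dye-loaded 1 h at 37 C and given compound for 5 min at RT, then acetylcholine was added at 50nM. FDSS fluorescence was read 3 min; 15 concentrations, three runs.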

[15] = target: Muscarinic acetylcholine receptor M1 (Homo sapiens) (UniProt P11229); test: Cholinergic receptor muscarinic 1 (CHRM1) small molecule agonists, cell-based qHTS assay (AID 1963589); also: nearly all actives have a fitted effect of over 35% in size
Procedure, shortened: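 CHO cells stably expressing human CHRM1 were loaded with calcium dye for 1 h at 37 C, then compound was added in agonist mode. Intracellular calcium fluorescence was followed kinetically at 1 s intervals. Fifteen concentrations were tested in three independent runs.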

[16] = cAMP Responsive Elements (CRE) small molecule agonists, cell-based qHTS assay (AID 1963590)
Procedure, shortened: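 CRE-bla HEK 293T cells, 2,000/well in DMEM with 10% dialyzed FBS and 25 mM HEPES, pre-incubated 18 h at 37 C, then exposed to compound 3 h at 37 C. Beta-lactamase reporter read with LiveBLAzer B/G FRET substrate after 2 h at room temperature.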

[17] = cAMP Responsive Elements (CRE) small molecule antagonists, cell-based qHTS assay (AID 1963591; active = well fitted inhibition curve with a large enough effect in the signal ratio in the repeat runs, not every such curve was filed as active; the % refers to the signal ratio)
Procedure, shortened: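 CRE-bla HEK293T cells plated 18 h, then given compound plus NKH477 at 0.25 uM final for 3 h at 37C. Beta-lactamase reporter read with LiveBLAzer B/G FRET substrate after 2 h at room temperature.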

[18] = target: D(2) dopamine receptor (Homo sapiens) (UniProt P14416); test: Dopamine D2 receptor (DRD2) small molecule agonists, cell-based qHTS assay (AID 1963594); also: nearly all actives have a fitted effect of over 35% in size
Sequence of D(2) dopamine receptor (Homo sapiens) (P14416 whole entry, looked up): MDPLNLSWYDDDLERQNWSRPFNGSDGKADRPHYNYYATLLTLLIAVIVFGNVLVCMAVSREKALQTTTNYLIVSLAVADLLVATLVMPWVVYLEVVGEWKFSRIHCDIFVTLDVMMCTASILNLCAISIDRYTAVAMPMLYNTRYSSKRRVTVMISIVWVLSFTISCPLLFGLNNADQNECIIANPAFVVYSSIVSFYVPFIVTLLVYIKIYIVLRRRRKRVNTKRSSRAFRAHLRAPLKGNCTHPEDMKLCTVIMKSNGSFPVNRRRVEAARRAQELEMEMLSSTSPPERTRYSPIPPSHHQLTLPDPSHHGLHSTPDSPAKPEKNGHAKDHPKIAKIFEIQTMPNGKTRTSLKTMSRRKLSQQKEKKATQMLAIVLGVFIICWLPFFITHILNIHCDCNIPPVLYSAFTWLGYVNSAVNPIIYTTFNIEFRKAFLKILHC
Procedure, shortened: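 cAMP accumulation in DRD2-HEK293 cells measured by HTRF after 1 h detection; compounds added 10 min before NKH477 (200nM […]) forskolin-analogue stimulation, 30 min at room temperature, with Ro20-1724 present at 0.1 mM final.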

[19] = target: D(2) dopamine receptor (Homo sapiens) (UniProt P14416); test: Dopamine D2 receptor (DRD2) small molecule antagonists, cell-based qHTS assay (AID 1963595; active = well fitted inhibition curve with a large enough effect in the signal ratio in the repeat runs, with a control signal flat; the % refers to the signal ratio)
Procedure, shortened: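 HEK293 cells stably expressing DRD2 were preincubated with 0.1 mM Ro20-1724, then with compound for 10 min at room temperature. Cells were stimulated with 200 nM NKH477 plus 12 nM quinpirole for 30 min, and cAMP was read by HTRF.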

[20] = target: Beta-2 adrenergic receptor (Homo sapiens) (UniProt P07550); test: Adrenergic beta2 receptor (ADRB2) small molecule antagonists, cell-based qHTS assay (AID 1963592); also: series mostly up to about 92 µM; nearly all actives have a fitted effect of over 50% in size
Sequence of Beta-2 adrenergic receptor (Homo sapiens) (P07550 whole entry, looked up): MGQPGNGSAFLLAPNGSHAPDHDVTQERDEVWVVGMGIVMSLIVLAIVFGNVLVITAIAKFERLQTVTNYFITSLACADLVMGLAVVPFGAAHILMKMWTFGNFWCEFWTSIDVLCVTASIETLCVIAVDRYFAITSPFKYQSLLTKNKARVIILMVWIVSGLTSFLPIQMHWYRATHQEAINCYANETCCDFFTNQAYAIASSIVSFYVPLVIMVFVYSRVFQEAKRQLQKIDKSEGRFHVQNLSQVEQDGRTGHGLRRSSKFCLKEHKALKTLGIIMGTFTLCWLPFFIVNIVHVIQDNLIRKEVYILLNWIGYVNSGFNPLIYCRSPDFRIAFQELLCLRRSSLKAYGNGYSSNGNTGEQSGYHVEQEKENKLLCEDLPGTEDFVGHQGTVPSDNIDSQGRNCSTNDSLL
Procedure, shortened: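 Cells (CHO, stable ADRB2 overexpression) incubated 18-20hr at 37C; compounds added from DMSO; agonist mix (1nM isoproterenol, 100uM IBMX, 25uM Ro-20-1724) added; 0.5hr RT; d2-cAMP and anti-cAMP-cryptate added; 1hr RT; 665/615 nm read.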

Measured: Potency

CCCCCCCCCCCCCCCCC(=O)O
not listed: [20]
inactive: all other assays above

C/C=C(\C)C(=O)OCCc1ccccc1
not listed: [20]
inactive: all other assays above

C=CCc1ccccc1OCC(O)CNC(C)C (stereo not given)
not listed: [20]
inactive: all other assays above

CCc1cccc(CC)c1NC(=O)CN(CC(=O)O)CC(=O)O
not listed: [20]
inactive: all other assays above

Cc1cc(-c2ccccc2)nnc1NCCN1CCOCC1
not listed: [20]
inactive: all other assays above

COC(=O)c1cccc(Cl)c1
active: [13] 21.6 µM
inactive: all other assays above

CCCCOCCOC(=O)c1cccnc1
not listed: [20]
inactive: all other assays above

C=CC(=O)OCC1CCCO1 (stereo not given)
not listed: [19] | [20]
inactive: all other assays above

O=C(CCCl)NCc1ccccc1
inactive: all assays above

c1cc[nH]c1
not listed: [18] | [20]
inactive: all other assays above

[Cl][Sc]([Cl])[Cl]
not listed: [18]
inactive: all other assays above

C=CC(C)(CCC=C(C)C)OC(=O)C(C)C (stereo not given)
not listed: [18]
inactive: all other assays above

CC1=CP(=O)(c2ccccc2)CC1 (stereo not given)
not listed: [20]
inactive: all other assays above

CCNC(=O)C(C)OC(=O)Nc1ccccc1 (stereo not given)
not listed: [20]
inactive: all other assays above

O=C(COCCOCCOCC(=O)Nc1c(I)cc(I)c(C(=O)O)c1I)Nc1c(I)cc(I)c(C(=O)O)c1I
not listed: [18]
inactive: all other assays above
